Several values for one entry are separate records, joined by “and”; a condition that tells them apart may be missing. Equal entries are not always repeated. Inconclusive results are not listed. Entries that show only a call come without a potency. Activity calls are given as the source filed them. Unless noted, the call rests on the fitted dose curve; in most records, active means well fitted curve in the direction sought with a large enough effect; inconclusive means small, poorly fitted or top-dose-only effect, or another doubt; inactive means no such curve, though single readings can be large; an effect the other way counts as inactive or inconclusive.
Tests used:
[1] = Validation of Assay for Modulators of Lamin A Splicing (AID 1459; active means well fitted curve in the direction sought with a large enough effect in the signal ratio; the % refers to the signal ratio;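 further: cells exposed to compound for two days before reading; ratio rise marks activators and ratio drop marks inhibitors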)
In short: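 S3 HeLa stably expressing lamin A-EGFP splicing minigene and DsRed2, 600 cells/well in Opti-MEM with 2% FBS, treated 48 h at 37C; laser-scanning cytometry gives GFP/RFP total intensity ratio; ancitabine positive control, 0.5% DMSO vehicle.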

[2] = biological target: DNA repair nuclease/redox regulator APEX1 (Homo sapiens) (UniProt P27695); assay: qHTS Validation Assay for Inhibitors of the Human Apurinic/apyrimidinic Endonuclease 1 (APE1) (AID 1705;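 further: TAMRA fluorescence gain over two minutes as APE1 cuts a quenched THF abasic duplex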)
In short: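 Fluorogenic double-stranded THF abasic-site substrate (5'-TAMRA/3'-BHQ-2), 50 nM final. Enzyme preincubated with compound 15 min at room temperature, then substrate added. Kinetic fluorescence (ex 525/em 598 nm) read three times at 60 s intervals; activity taken as third-minus-first read difference.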

[3] = Counterscreen for APE1 Inhibitors: Fluorescent Dye Displacement Validation Assay (AID 1707); further: potency means the concentration at half of the fitted maximal effect
In short: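 Signal: ThO fluorescence (ex 480 nm/em 540 nm) on binding 50 nM dsDNA; displacement by test compound reduces it. Conditions: 250 nM dye, 50 mM Tris-HCl pH7.5, 2 mM MgCl2, 50mM NaCl, 0.01% Tween-20.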

[4] = biological target: Endonuclease 4 (Escherichia coli (strain K12)) (UniProt P0A6C1); assay: Counterscreen for APE1 Inhibitors: qHTS Validation Assay for Inhibitors of Endonuclease IV (AID 1708)
In short: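 The reaction buffer contained 50 mM Tris-HCl pH 7.5, 50 mM NaCl, 2 mM MgCl2, 1 mM DTT and 0.01% Tween-20. Incision of a 50 nM fluorophore/quencher THF substrate by 2 nM enzyme was measured kinetically.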

[5] = qHTS for differential inhibitors of proliferation of Plasmodium falciparum line 7G8 (AID 1815);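 further: parasite growth measured after three days of incubation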; further: potency means the concentration at half of the fitted maximal effect
[6] = qHTS for differential inhibitors of proliferation of Plasmodium falciparum line GB4 (AID 1816); details: Potency: Plasmodium falciparum GB4 proliferation inhibition;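 further: parasite growth measured after 72 h incubation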; further: potency means the concentration at half of the fitted maximal effect
[7] = qHTS for differential inhibitors of proliferation of Plasmodium falciparum line 3D7 (AID 1876); further: potency means the concentration at half of the fitted maximal effect
[8] = biological target: Alpha-galactosidase A (Homo sapiens) (UniProt P06280); assay: Counterscreen for Glucocerebrosidase Inhibitors: qHTS Assay for Human alpha-Galactosidase at pH 4.5 (AID 992)
In short: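 Citrate buffer pH 4.5, Tween-20 0.005%. Enzyme 2 nM, substrate 80 uM, 20 min RT. Stop pH 10. Fluorescence Ex 365/Em 440. AC50 by Hill fit.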

[9] = biological target: alpha-glucosidase (Oryza sativa, rice) (UniProt Q653V4); assay: Counterscreen for Glucocerebrosidase Inhibitors: qHTS Assay for Rice alpha-Glucosidase at pH 5.0 (AID 997)
In short: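 Endpoint fluorogenic assay at pH 5.0: compounds (0.7 nM to 77 uM) titrated against 4 nM rice enzyme and 400 uM 4-MU-alpha-glucoside for 20 min at room temperature; NaOH/glycine stop, read ex 365/em 440 nm, Hill-fitted AC50.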

[10] = biological target: Alpha-galactosidase (Coffea arabica) (UniProt Q42656); assay: Counterscreen for Glucocerebrosidase Inhibitors: qHTS Assay for Coffee Bean alpha-Galactosidase at pH 5.9 (AID 998)
In short: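 Fluorogenic 4-MU substrate hydrolysis, 80 uM substrate and 2 nM coffee bean alpha-galactosidase, pH 5.9 citrate buffer, 20 min at room temperature, then NaOH/glycine stop. Titration 0.7 nM–77 uM, normalized to no-enzyme and enzyme controls, AC50 via Hill equation.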

[11] = qHTS Assay for Lipid Storage Modulators (AID 1519; calls by dose curve); details: Drosophila S3 cells, BODIPY lipid droplet/cell ratio, laser cytometry, cells loaded with oleic acid; for activity change, negative = inhibition: at 57.5 µM (top of the series)
In short: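 Cells seeded at 5,000 per well were treated with compounds over a concentration series and loaded with oleic acid (400 uM, as added). Lipid droplet fluorescence (488 nm excitation, 500-530 nm channel) was read by laser-scanning cytometry and normalized to 20 uM Triacsin C.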

[12] = measured here: cell count channel max response
[13] = measured here: lipid channel max response

Chain of Alpha-galactosidase (Coffea arabica) (Q42656 whole entry, looked up): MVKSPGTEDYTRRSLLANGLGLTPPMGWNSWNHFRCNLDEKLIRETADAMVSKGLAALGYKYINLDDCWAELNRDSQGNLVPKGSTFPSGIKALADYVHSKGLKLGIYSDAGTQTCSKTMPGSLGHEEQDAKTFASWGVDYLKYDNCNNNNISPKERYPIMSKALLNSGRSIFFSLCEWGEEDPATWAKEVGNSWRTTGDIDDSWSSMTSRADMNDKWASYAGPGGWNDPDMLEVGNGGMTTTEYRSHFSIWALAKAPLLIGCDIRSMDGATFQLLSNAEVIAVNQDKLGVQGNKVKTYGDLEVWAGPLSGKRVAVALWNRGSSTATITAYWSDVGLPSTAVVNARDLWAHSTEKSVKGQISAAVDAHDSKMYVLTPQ
Chain of Alpha-galactosidase A (Homo sapiens) (P06280 whole entry, looked up): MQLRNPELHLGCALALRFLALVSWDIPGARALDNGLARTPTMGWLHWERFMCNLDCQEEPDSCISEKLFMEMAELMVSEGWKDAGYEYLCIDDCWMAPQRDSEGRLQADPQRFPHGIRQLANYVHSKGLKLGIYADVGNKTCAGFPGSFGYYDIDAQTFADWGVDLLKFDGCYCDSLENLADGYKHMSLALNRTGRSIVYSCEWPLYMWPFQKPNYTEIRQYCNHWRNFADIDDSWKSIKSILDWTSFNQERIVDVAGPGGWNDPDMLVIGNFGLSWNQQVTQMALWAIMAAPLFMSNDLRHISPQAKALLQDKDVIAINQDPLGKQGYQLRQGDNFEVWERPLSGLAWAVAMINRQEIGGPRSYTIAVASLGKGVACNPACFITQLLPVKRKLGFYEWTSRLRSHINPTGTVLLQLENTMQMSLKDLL
Chain of DNA repair nuclease/redox regulator APEX1 (Homo sapiens) (P27695 whole entry, looked up): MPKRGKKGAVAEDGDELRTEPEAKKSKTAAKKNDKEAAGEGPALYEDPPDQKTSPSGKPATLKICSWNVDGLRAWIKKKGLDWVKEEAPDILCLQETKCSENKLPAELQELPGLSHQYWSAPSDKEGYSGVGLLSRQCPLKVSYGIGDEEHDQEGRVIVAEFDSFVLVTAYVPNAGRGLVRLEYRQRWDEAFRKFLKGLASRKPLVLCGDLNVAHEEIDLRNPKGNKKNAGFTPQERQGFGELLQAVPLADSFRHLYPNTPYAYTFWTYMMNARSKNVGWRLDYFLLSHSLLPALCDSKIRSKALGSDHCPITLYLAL

| SMILES | outcome [1] | Potency [2] | Potency [3] | Potency [4] | Potency [5] | Potency [6] | Potency [7] | outcome [8] | outcome [9] | outcome [10] | activity change, negative = inhibition [11] | max response [11, 12] | max response [11, 13] |
| --- | --- | --- | --- | --- | --- | --- | --- | --- | --- | --- | --- | --- | --- |
| N[C@@H](CCl)C(=O)O | inactive | inactive | inactive | inactive | inactive | inactive | inactive |  |  |  |  |  |  |
| NC(C(=O)O)c1cc(=O)[nH]o1 (stereo not given) | inactive | inactive | inactive | inactive | inactive | inactive | inactive |  |  |  |  |  |  |
| CP(=O)(O)C1=CCNCC1 | inactive | inactive | inactive | inactive | inactive | inactive | inactive | inactive | inactive | inactive |  |  |  |
| Cc1sc2ccccc2c1CC1=NCCN1 | inactive | inactive | inactive | inactive |  | 14.1 µM (active) |  | inactive | inactive | inactive |  |  |  |
| CCCN(CCC)C1CCc2cccc(O)c2C1 (stereo not given) | inactive | inactive | inactive | inactive | inactive | inactive | inactive |  |  |  |  |  |  |
| CCOC(=O)c1ncn2c1[C@@H]1CCCN1C(=O)c1cc(OC)ccc1-2 | inactive | inactive | inactive | inactive | 7.94 µM (active) | inactive | inactive |  |  |  |  |  |  |
| C=CCN1CC[C@]23c4c5ccc(O)c4O[C@H]2/C(=N/NC(=O)c2ccccc2)CC[C@@]3(O)[C@H]1C5 | inactive | inactive | inactive | inactive | 10 µM (active) | 8.91 µM (active) | 10 µM (active) |  |  |  |  |  |  |
| NC(=O)c1cc(N2CC2)c([N+](=O)[O-])cc1[N+](=O)[O-] | inactive | inactive | inactive | inactive | inactive |  | inactive | inactive | inactive | inactive |  |  |  |
| Oc1ccc2c3c1O[C@H]1c4[nH]c5ccccc5c4C[C@@]4(O)C(C2)N(CC2CC2)CCC314 (stereo not given in full) | inactive | inactive | inactive | inactive | 8.91 µM (active) | 8.91 µM (active) | 10 µM (active) |  |  |  |  |  |  |
| NCCCP(=O)(O)O | inactive | inactive | inactive | inactive | inactive | inactive | inactive | inactive | inactive | inactive |  |  |  |
| CCCN(CCC)CCc1c[nH]c2ccc(C(N)=O)cc12 | inactive | inactive | inactive | inactive | inactive | inactive | inactive | inactive | inactive | inactive |  |  |  |
| CC(N)Cc1c[nH]c2ccc(OCc3cccs3)cc12 (stereo not given) | inactive | inactive | inactive |  | 7.94 µM (active) | 7.94 µM (active) | 10 µM (active) |  |  |  |  |  |  |
| CC(=O)NBr | inactive | inactive | inactive | inactive | inactive | inactive | inactive | inactive | inactive | inactive |  |  |  |
| NCCc1ccc(S(=O)(=O)F)cc1 | inactive | inactive | inactive | inactive | inactive | inactive | inactive | inactive | inactive | inactive |  |  |  |
| CC(C)(C)c1o[nH]c(=O)c1CC(N)C(=O)O (stereo not given) | inactive | inactive | inactive |  | inactive | inactive | inactive |  |  |  |  |  |  |
| O=C1CC[C@@]2(O)C3Cc4ccc(O)c5c4C2(CCN3CC2CC2)[C@H]1O5 (stereo not given in full) | inactive | inactive | inactive | inactive | inactive | inactive |  |  |  |  |  |  |  |
| O=[N+]([O-])c1ccc2nc(N3CCNCC3)ccc2c1 |  | inactive | inactive | inactive | 8.91 µM (active) | 12.6 µM (active) | 10 µM (active) | inactive | inactive | inactive |  |  |  |
| O=c1ccc2[nH]cc(C3=CCNCC3)c2[nH]1 |  |  |  |  |  |  |  |  |  |  | 9.75% (inactive) | 9.34% | 20.6% |
| CC(N)c1cccc(Cl)c1Cl (stereo not given) |  | inactive | inactive | inactive |  | 11.2 µM (active) | inactive |  |  |  |  |  |  |
| CC(N)Cc1ccc(O)cc1 (stereo not given) |  |  |  |  |  |  |  |  |  |  | 1.02% (inactive) | 11.5% | 13.9% |
| C=CCN1CCC23c4c5ccc(O)c4O[C@H]2C(=O)CC[C@@]3(O)C1C5 (stereo not given in full) |  | inactive | inactive | inactive | inactive | inactive | inactive |  |  |  |  |  |  |
| OC1CCCCC1N1CCC(c2ccccc2)CC1 (stereo not given) | inactive |  | inactive | inactive |  |  | inactive |  |  |  |  |  |  |
| C[C@H](N)CN1CCc2ccc(Br)cc21 |  | inactive | inactive |  | 8.91 µM (active) | 1.26 µM (active) | 8.91 µM (active) | inactive | inactive | inactive | 0.866% (inactive) | -15.5% | -16.4% |
| CN1C2CCC1CC(OC(c1ccccc1)c1ccc(Cl)cc1)C2 (stereo not given) |  | inactive | inactive |  | 2.24 µM (active) | 2.24 µM (active) | 2.24 µM (active) |  |  |  | 0.923% (inactive) | -27.9% | -25.4% |
| Clc1cc(I)cc(Cl)c1NC1=NCCN1 | inactive | inactive | inactive |  |  |  |  | inactive | inactive | inactive |  |  |  |
| CC(=O)c1c(O)c(C)c(O)c(Cc2c(O)c3c(c(C(=O)/C=C/c4ccccc4)c2O)OC(C)(C)C=C3)c1O |  | inactive | 2.24 µM (active) | inactive | 3.16 µM (active) | 3.16 µM (active) | 3.98 µM (active) |  |  |  | 1.99% (inactive) | 24.5% | 25.8% |
| CNC(=O)OCC[N+](C)(C)C | inactive |  | inactive | inactive | inactive | inactive | inactive | inactive | inactive | inactive |  |  |  |
| C[N+]1(C)CCC(OC(=O)C(c2ccccc2)c2ccccc2)CC1 |  | inactive | inactive | inactive | 8.91 µM (active) | 12.6 µM (active) | 3.16 µM (active) |  |  | inactive | -1.55% (inactive) and -0.573% (inactive) | 3.78% and -17.3% | 1.6% and -18% |

Reference: PubChem BioAssay (NCATS)
